# In publication PMC8136818, “Evolving origin-of-transfer sequences on staphylococcal conjugative and mobilizable plasmids—who’s mimicking whom?”:
# T1: SmpO408 (Staphylococcus aureus M0408)
# T1 chain: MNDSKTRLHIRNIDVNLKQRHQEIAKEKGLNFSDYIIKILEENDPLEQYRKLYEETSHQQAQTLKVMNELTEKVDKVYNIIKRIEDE
# T2: SmpOSep (Staphylococcus epidermidis VCU120)
# T2 chain: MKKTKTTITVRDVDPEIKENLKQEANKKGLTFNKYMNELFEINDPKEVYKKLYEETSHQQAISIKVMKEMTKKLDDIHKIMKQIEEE
# What was measured:
# SmpO408 = molecular target: T1, SmpO408; assay: SPR (ReDCaT); 300 mM NaCl; 10 mM HEPES, 3 mM EDTA, 0.05% Tween 20, NaCl 150 mM (SmpO49 screens), 300 mM (SmpO45, SmpO408, SmpOUNa screens) or 250 mM (Table S4); pH and temperature not stated; protein 1 uM; high values mean tight binding; conditions: protein: recombinant; tags: His6-TEV, cleaved; chain copies: 4
# Outline: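 Tag-cleaved protein, expressed in E. coli BL21(DE3)pLysS and purified by nickel-affinity and size-exclusion chromatography, was screened on a Biacore T200 SA chip by reusable DNA capture. OriT oligonucleotides were captured at 1 μM on Fc2, with a control linker on Fc1. Protein at 1 μM was injected at 30 μl/min (60 s contact, 60 s dissociation) in 10 mM HEPES, 300 mM NaCl, 3 mM EDTA, 0.05% Tween 20. DNA binding is reported as %Rmax.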
# SmpOSep = molecular target: T2, SmpOSep; assay: SPR (ReDCaT); 250 mM NaCl; 10 mM HEPES, 3 mM EDTA, 0.05% Tween 20, NaCl 150 mM (SmpO49 screens), 300 mM (SmpO45, SmpO408, SmpOUNa screens) or 250 mM (Table S4); pH and temperature not stated; protein 1 uM; high values mean tight binding; conditions: protein: recombinant; tags: His6-TEV, cleaved; chain copies: 4
Binder,binding signal (SmpO408) [%Rmax],binding signal (SmpOSep) [%Rmax]
ossA408 C11G (dsDNA) DNA 1: TTATAGGCGCGTAATA DNA 2: TATTACGCGCCTATAA,34.5 ± 1.85,
ossA408 G6C (dsDNA) DNA 1: TTATACGCGCCTAATA DNA 2: TATTAGGCGCGTATAA,35.5 ± 2.44,
ossA408-12 (dsDNA) DNA 1: TTATAGGCGCCAAATA DNA 2: TATTTGGCGCCTATAA,68.3 ± 1.07,
ossA408-7 (dsDNA) DNA 1: TTATAGCCGCCTAATA DNA 2: TATTAGGCGGCTATAA,49.8 ± 2.35,
ossA408-15 (dsDNA) DNA 1: TTATAGGCGCCTAAAA DNA 2: TTTTAGGCGCCTATAA,63 ± 1.28,
ossA408-5 (dsDNA) DNA 1: TTATTGGCGCCTAATA DNA 2: TATTAGGCGCCAATAA,67.9 ± 1.54,
ossA408-1 (dsDNA) DNA 1: ATATAGGCGCCTAATA DNA 2: TATTAGGCGCCTATAT,67.4 ± 2.06,
ossA408-8 (dsDNA) DNA 1: TTATAGGGGCCTAATA DNA 2: TATTAGGCCCCTATAA,7.62 ± 1.09,
ossA408-3 (dsDNA) DNA 1: TTTTAGGCGCCTAATA DNA 2: TATTAGGCGCCTAAAA,64.4 ± 1.7,
ossBSep (dsDNA) DNA 1: TAAATGTATGCATATT DNA 2: AATATGCATACATTTA,,16.5
ossA408-10 (dsDNA) DNA 1: TTATAGGCGGCTAATA DNA 2: TATTAGCCGCCTATAA,48.1 ± 2.02,
ossASep (dsDNA) DNA 1: TTTGCATACATTTAAA DNA 2: TTAAATGTATGCAAA,,18.8
ossA408-16 (dsDNA) DNA 1: TTATAGGCGCCTAATT DNA 2: AATTAGGCGCCTATAA,65.1 ± 0.98,
ossA408-13 (dsDNA) DNA 1: TTATAGGCGCCTTATA DNA 2: TATAAGGCGCCTATAA,63.9 ± 1.66,
ossA408-9 (dsDNA) DNA 1: TTATAGGCCCCTAATA DNA 2: TATTAGGGGCCTATAA,6.86 ± 1.04,
ossA408-4 (dsDNA) DNA 1: TTAAAGGCGCCTAATA DNA 2: TATTAGGCGCCTTTAA,69 ± 1.82,
ossA408-2 (dsDNA) DNA 1: TAATAGGCGCCTAATA DNA 2: TATTAGGCGCCTATTA,65.7 ± 2.04,
ossA408-14 (dsDNA) DNA 1: TTATAGGCGCCTATTA DNA 2: TAATAGGCGCCTATAA,63 ± 0.997,
ossB49 (dsDNA) DNA 1: CCGATGATAGCAAATT DNA 2: AATTTGCTATCATCGG,,0.6
OT408 For/Rev_18 (dsDNA) DNA 1: TAATAGGTGGCAAATTTCCCTTATGCTCTT DNA 2: AAGAGCATAAGGGAAATTTGCCACCTATTA,60.1,
